The list is not random: actives were taken first. Their share in the collection is about 1.7%.
Pin1 inh = qHTS Assay to Find Inhibitors of Pin1; Pin1 FP peptide displacement, HiFluor488, 10 min; Peptidyl-prolyl cis-trans isomerase NIMA-interacting 1 (Homo sapiens), Q13526; Potency, µM (top dose mostly 115 µM), for the others: at the top dose activity, negative = inhibition, actives largely listed as inhibitors; AID 504891, 2011; 390,000 tested, 0.009% active; active means well fitted inhibition curve with a large enough effect in the polarisation, with a control signal flat, not every such curve was filed as active; inconclusive means small, poorly fitted or top-dose-only effect, or effect the other way, or a change in a side signal; inactive means no such curve, though single readings can be large or run the other way; the % refers to the polarisation; further: potency means the concentration at half of the fitted maximal effect; on the % scale 0 is the no-effect control and ±100 the full control effect
Target sequence (Q13526 whole entry, looked up): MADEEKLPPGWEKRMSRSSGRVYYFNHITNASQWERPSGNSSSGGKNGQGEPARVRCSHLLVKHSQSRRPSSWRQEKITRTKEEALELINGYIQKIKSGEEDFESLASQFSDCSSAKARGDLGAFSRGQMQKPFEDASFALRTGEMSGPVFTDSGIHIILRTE
PTHR1 agonist = qHTS for PTHR1 Agonists: Primary Screen; Parathyroid hormone/parathyroid hormone-related peptide receptor (Homo sapiens), Q03431; HEK293 GP2 PTHR1 cells, GloSensor cAMP luminescence, 1 h; Potency, µM (titrated, usually from 115 µM), without a hit: at the highest dose activation, hits mostly activators; 410,000 tested, 0.075% active; AID 743266, 2014; further: potency means the concentration at half of the fitted maximal effect; nearly all actives have a fitted effect of over 55% in size
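HEK-293-derived GP2 cells expressing PTHR1 and a GloSensor cAMP reporter, 3,000/well, plated overnight, given luciferin plus IBMX (each 0.5 mM as added) for 1 h at 37 °C, then compound for 1 h at 37 °C. Luminescence was read after 15 min at room temperature.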
GLP-1R agonist = qHTS of GLP-1 Receptor Agonists; Glucagon-like peptide 1 receptor (Homo sapiens), P43220; HEK293 GLP-1R CRE-luciferase, luminescence, 4-6 h; cells express a hypersensitive GLP-1R form; Potency, µM (top dose mostly 45.6 µM), inactives show top-dose activation, hits mostly activators; 380,000 tested, 0.007% active; further: potency means the concentration at half of the fitted maximal effect; % of control where 0% means no effect
Target sequence (P43220 whole entry, looked up): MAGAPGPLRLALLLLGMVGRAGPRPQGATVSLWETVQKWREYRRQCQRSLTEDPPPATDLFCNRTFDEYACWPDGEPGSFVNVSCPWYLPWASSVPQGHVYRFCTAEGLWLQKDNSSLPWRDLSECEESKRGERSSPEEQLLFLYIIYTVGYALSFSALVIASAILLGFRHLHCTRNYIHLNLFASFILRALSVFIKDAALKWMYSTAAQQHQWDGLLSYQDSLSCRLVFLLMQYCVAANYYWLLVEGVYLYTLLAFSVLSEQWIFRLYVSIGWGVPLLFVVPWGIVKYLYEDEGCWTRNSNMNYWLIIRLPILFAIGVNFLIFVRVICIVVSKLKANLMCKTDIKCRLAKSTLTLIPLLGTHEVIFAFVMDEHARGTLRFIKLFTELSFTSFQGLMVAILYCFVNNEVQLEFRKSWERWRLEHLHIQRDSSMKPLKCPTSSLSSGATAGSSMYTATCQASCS
miR-21 act = qHTS Assay for Modulators of miRNAs and/orActivators of miR-21; HeLa miR-21 FLuc reporter, luciferase, 48 h; Potency, µM (top dose mostly 38.3 µM), for the others: at the highest dose activity change, positive = activation, most hits filed as activators; 340,000 tested, under 10 active; AID 2288, 2010;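 further: % of control where 0% means no effect; miR-21 action dims this reporter so a rising signal means less miR-21 action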
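HeLa cells stably expressing CMV-driven firefly luciferase with a downstream miR-21 binding sequence, endogenously expressing miR-21, were treated with titrations (up to about 40uM final) for 48 hours at 37 degree Celsius. Luciferase luminescence was read after lysis.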
HEK293 tox = qHTS of GLP-1 Receptor Inverse Agonists: Cytotox Screen | HEK293 cAMP-luciferase reporter cells, luminescence, 24 h | Potency, µM (series often up to 38.3 µM), without a hit: top-dose activity change, negative = inhibition, actives largely listed as inhibitors | 410,000 tested, 0.13% active | AID 624418, 2012;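 further: loss of luciferase light is scored as toxicity; potency means the concentration at half of the fitted maximal effect; on the % scale 0 is the no-effect control and ±100 the full control effect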
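To flag toxic compounds, the library was rerun on cells for 24 hr at 37 deg C and 5% CO2. Viability-linked luminescence was captured 12 min after adding luciferase detection reagent.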
GLP1R inv ag = qHTS of GLP-1 Receptor Inverse Agonists (Inhibition Mode); Glucagon-like peptide 1 receptor (Homo sapiens), P43220; HEK293 GLP-1R CRE-luciferase, luminescence, 24 h; GLP-1R form is constitutively active; Potency, µM (highest dose often 38.3 µM), without a hit: at the highest dose activity change, negative = inhibition, usual class: inhibitors; 410,000 tested, 1.6% active; AID 624417, 2012; further: potency means the concentration at half of the fitted maximal effect; on the % scale 0 is the no-effect control and ±100 the full control effect; nearly all actives have a fitted effect of over 55% in size
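Using stably transfected HEK293 (constitutively active GLP-1R, cAMP-luciferase reporter), compounds were incubated 24 hr and luciferase measured by luminescence.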
Active calls of the source: *; i = inactive; ? = inconclusive; nt = no result shown; [ ] = dose if it differs, or a comment. Unless noted, the call rests on the fitted dose curve; in most records, active means well fitted curve in the direction sought with a large enough effect; inconclusive means small, poorly fitted or top-dose-only effect, or another doubt; inactive means no such curve, though single readings can be large; an effect the other way counts as inactive or inconclusive.

SMILES	Pin1 inh	PTHR1 agonist	GLP-1R agonist	miR-21 act	HEK293 tox	GLP1R inv ag
COc1ccc(-c2nc(CSCC(=O)N3CCN(c4cccc(C)c4C)CC3)c(C)o2)cc1OC	2.8%	i	nt	28.6%	-14.1%	10µM*
CCCCCCCC/C=C\CCCCCCCC(=O)OC[C@@H](O)[C@H]1OC[C@H](O)[C@H]1O	nt	nt	-0.1%	nt	nt	nt
CCOC(=O)c1ccccc1NC1c2ccccc2C(=O)N1c1cc(C)ccn1 (stereo not given)	2.4%	i	3.2%	-9.0%	15.3%	12.6µM*
N#CCc1ccc(NC(=O)/C=C/c2ccc([N+](=O)[O-])o2)cc1	-5.9%	-57.4%	-0.9%	?	3.98µM*	-101.2%
Cc1ccc(OCCn2c(CCNC(=O)C(C)C)nc3ccccc32)cc1	0.5%	-19.2%[57.5 µM]	-3.4%	-4.4%	-11.1%	7.94µM*
COc1ccc2ncnc(NCc3cccs3)c2c1-c1ccc2c(c1)OCO2	-5.8%	nt	nt	nt	nt	nt
Cn1cc(CN2CCC(n3nccc3NC(=O)c3ccccc3Cl)CC2)c2ccccc21	0.2%	?	1.2%	-1.8%	?	?
COc1ccccc1C(=O)Nc1ccnn1C1CCN(Cc2cn(C)c3ccccc23)CC1	-4.4%	i	2.9%	29.9%	-28.3%	11.2µM*
N#CN1CCC(NC(=O)c2cccc(F)c2)CC1	-3.9%	nt	nt	nt	nt	nt
C=CCc1ccccc1OCC(O)CN1CCN(c2ccccc2F)CC1 (stereo not given)	-5.7%	-8.5%	-6.4%	-6.6%	-19.3%	10µM*
COc1ccc2c(c1)c1nnc(SC)nc1n2Cc1ccccc1	0.7%	nt	nt	nt	nt	nt
CS(=O)(=O)c1ccc(C(=O)OCC(=O)N2CCc3ccccc32)cc1[N+](=O)[O-]	1.5%	nt	nt	nt	nt	nt
COc1c(C(O)CC(C)C)ccc2c1C(=O)OCc1cc(C)cc(O)c1O2 (stereo not given)	0.0%	-47.4%	-4.5%	29.3%	-0.5%	11.2µM*
OCC1(Cc2cccc(C(F)(F)F)c2)CCN(Cc2cc3ccccc3o2)CC1	-2.5%	-32.0%	3.4%	10.4%	?	?
O=C(Nc1ccc(F)cc1)NC1CCCCCCC1	-1.1%	-11.0%	-1.4%	-35.6%	-4.5%	?
COc1ccc(CC(=O)N2CCC(Nc3nc4ccccc4n3Cc3ccc(F)cc3)CC2)cc1	?	-4.6%	-7.5%	-7.9%	-17.4%	8.91µM*
CCN(Cc1ccccc1)C(=O)c1cccc(S(=O)(=O)N2CCN(Cc3ccccc3)CC2)c1	2.7%	-32.4%	1.5%	nt	9.2%	?
CCCN1CNc2c(c(=O)[nH]c(=S)n2CCc2ccc(C)c(C)c2)C1	-1.8%	nt	nt	nt	nt	nt
COC(=O)c1sccc1NC(=O)CSc1ccccc1NS(=O)(=O)c1ccccc1Cl	54.8%	?	8.9%	21.9%	-1.7%	?
COc1ccc(N(C(=O)c2ccccc2C)S(=O)(=O)c2ccc(C)cc2)cc1	15.3%	-9.2%	nt	21.4%	-2.5%	10µM*
Cc1ccc(S(=O)(=O)/C(=C/Cl)NC(=O)c2ccccc2)cc1	3.7%	-31.3%	-7.6%	25.5%	6.31µM*	10µM*
Cc1ccc(C(=O)NC(=C(Cl)Cl)S(=O)(=O)c2ccc(C)cc2)cc1	-4.5%	i	-12.8%	14.1%	?	?
C[C@H](CO)N1C[C@H](C)[C@H](CN(C)S(C)(=O)=O)OCc2ccccc2-c2c(n(C)c3ccccc23)C1=O	nt	-20.5%	-5.1%	nt	-5.3%	-5.9%
COc1cccc(C2c3c(ncn(Cc4cccs4)c3=N)Oc3ccc4ccccc4c32)c1 (stereo not given)	27.3%	nt	nt	nt	nt	nt
C=CCc1ccccc1OCC(O)CN1CCN(c2ccccc2OC)CC1 (stereo not given)	1.6%	-14.0%[57.5 µM]	1.9%	-4.1%	-24.0%	?
SMILES	Pin1 inh	PTHR1 agonist	GLP-1R agonist	miR-21 act	HEK293 tox	GLP1R inv ag
C=CC[C@H](CC(=O)N(CCO)Cc1ccccc1)C(=O)N[C@H](C)COC(=O)[C@@H](CC=C)Cc1ccc(F)cc1	-0.2%	-49.3%	10.6%	nt	3.5%	11.2µM*
C=CCn1c(COc2ccc(Cl)cc2)nnc1SCC(=O)N/N=C/c1cccc(O)c1	-5.1%	-22.4%	-0.2%	0.7%	-14.3%	?
CC(C)C[C@@H](NC(=O)[C@@H](COC(C)(C)C)NC(=O)[C@H](Cc1ccc(O)cc1)NC(=O)[C@@H](CO)NC(=O)[C@@H](Cc1c[nH]c2ccccc12)NC(=O)[C@@H](Cc1cnc[nH]1)NC(=O)[C@@H]1CCC(=O)N1)C(=O)N[C@H](CCCN=C(N)N)C(=O)N1CCC[C@H]1C(=O)NNC(N)=O	nt	nt	-1.3%	nt	nt	nt
Cc1ccc(COn2c(-c3ccc(Cl)cc3Cl)nc3ncccc32)cc1	-1.4%	-95.2%[57.5 µM]	-3.3%	3.9%	-28.7%	10µM*
C/C(=N\NC(=O)c1cc(-c2cccs2)nc2ccccc12)c1ccccn1	2.7%	i	7.5%	14.5%	?	2.82µM*
CN(C)CCCCCCCCCCC(=O)/C=N/O	-13.4%	i	4.2%	nt	-5.8%	10µM*
COc1ccc(-c2nc(CSCC(=O)N3CCN(C)CC3)c(C)o2)cc1OC	0.0%	-23.7%	6.4%	-4.7%	1.8%	17.9%
O=S(=O)(NC(=NCc1ccccc1)c1ccc(F)cc1)c1ccc(Cl)cc1	2.3%	-13.3%	-5.1%	-1.1%	-1.5%	11.2µM*
CCN(CC)CCNCC(O)(c1ccc(Cl)cc1)c1ccc(Cl)cc1	13.4%	i	0.5%	3.8%	1.8%	8.91µM*
COc1cccc(NC(=O)CSc2nnc(-c3ccoc3C)n2-c2ccccc2)c1	?	-5.1%[57.5 µM]	4.0%	5.8%	1.7%	11.2µM*
COc1ccc(C(O)(CCC(C)C)C(CN2CCOCC2)c2ccccc2)cc1 (stereo not given)	-0.2%	-33.0%	1.4%	15.6%	?	10µM*
COc1ccc(C(C(=O)Nc2ccc3c(c2)OCO3)N(C)C(=O)Cc2c[nH]c3ccccc23)cc1 (stereo not given)	12.6%	-7.6%	6.9%	-3.7%	-9.0%	2.24µM*
CCC(=O)c1ccc(OCc2ccc(C(=O)c3ccccc3)cc2)cc1	-0.8%	-41.7%	-0.3%	1.8%	17.7%	10µM*
COc1ccc(C2c3c(ncn(CCCc4ccccc4)c3=N)Oc3ccc4ccccc4c32)cc1OC (stereo not given)	21.2%	nt	nt	nt	nt	nt
Cc1c(P(=S)(c2ccccc2)c2ccccc2)[n+]2ccccc2n1Cc1ccccc1	1.4%	nt	nt	nt	nt	nt
O=C(Nc1nc(-c2cccc([N+](=O)[O-])c2)cs1)C(c1ccccc1)c1ccccc1	-2.1%	-2.4%[57.5 µM]	-19.7%	2.6%	49.7%	1.58µM*

Screens: PubChem, National Center for Advancing Translational Sciences (NCATS)
